# Screens from PubChem.
# Shown are actives, neighbours in structure and some others; about 19% of the full set was active somewhere.
# HepG2 tox = qHTS for Inhibitors of TGF-b: Cytotox Counterscreen. HepG2 CAGA-GFP viability, ATP luminescence, 18 h. Potency, µM (highest dose often 46.1 µM), inactives show top-dose activity change, negative = cytotoxicity, hits mostly cytotoxic. 0.76% of 410,000 active. AID 588856, 2011; note: potency is the fitted concentration of half-maximal effect
#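 HepG2 CAGA-GFP cells (1000/well, DMEM with 1% FBS) received compound, then TGF-beta at 500 pg/mL final, and were incubated 18 hours at 37 degrees C. Viability was read by CellTiter-Glo luminescence. Media-only wells were set as complete cell-killing and DMSO as no toxicity.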
# TGFb inhibitor = qHTS for Inhibitors of TGF-b; HepG2 CAGA-GFP TGF-b/SMAD3 reporter, GFP fluorescence, 18 h; TGF-beta stimulated, 500 pg/mL final; Potency, µM (doses to about 46.1 µM), for the others: top-dose activity, negative = inhibition, hits mostly inhibitors; 1.2% of 410,000 active; AID 588855, 2011; note: potency is the fitted concentration of half-maximal effect; % is set by controls: 0 for no effect and ±100 for the full control effect; nearly all actives have a fitted effect of over 65% in size
#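 TGF-beta reporter screen: HEPG2 CAGA-GFP, 1% FBS, 500 pg/mL TGF-beta final, 18 h; per-cell GFP summed per well; curves fitted and categorized by class.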
# DT40 TDP1 no CPT = qHTS for Inhibitors of human tyrosyl-DNA phosphodiesterase 1 (TDP1): qHTS in cells in absence of CPT | Potency, µM (doses to about 46.2 µM), without a hit: at the highest dose activity change, negative = growth inhibition, usual class: inhibitors | DT40 Tdp1-/- hTDP1 cells, no CPT, ATP luminescence, 48 h | AID 686978, 2013 | 15% of 420,000 active; note: potency is the fitted concentration of half-maximal effect; % is set by controls: 0 for no effect and ±100 for the full control effect; nearly all actives have a fitted effect of over 55% in size
#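 A cellular qHTS used chicken DT40 cells lacking endogenous Tdp1 but carrying stably transfected human TDP1. Compounds were applied without camptothecin, and cell growth kinetics were judged by ATP-dependent luminescence after ≥48 hr.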
# IL-1B inflam inh = qHTS for Inhibitors of Inflammasome Signaling: IL-1-beta AlphaLISA Primary Screen; THP-1 LPS/ATP IL-1B secretion, AlphaLISA, 16 h; hits give low values; AID 743279, 2014; 4.7% of 360,000 active; activity change, % at 57.5 µM; in the data active = activity change below about -50%; inconclusive = mostly about -30% to -49%; note: % is set by controls: 0 for no effect and ±100 for the full control effect
#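 Secreted IL-1B measured by AlphaLISA bead assay after 16 h compound exposure of THP-1 cells; compounds (final up to 57.5 uM) added 1 h before LPS (250 ng/mL) and ATP (1.25 mM) stimulation; lower signal means less secretion.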
# DT40 TDP1 CPT = qHTS for Inhibitors of human tyrosyl-DNA phosphodiesterase 1 (TDP1): qHTS in cells in presence of CPT | Potency, µM (top dose mostly 46.2 µM), without a hit: at the highest dose activity change, negative = growth inhibition, hits mostly inhibitors | chicken DT40 Tdp1-/-;hTDP1 cells + 20 nM CPT, ATP luminescence, 48 h | 12% of 420,000 active; note: potency is the fitted concentration of half-maximal effect; % is set by controls: 0 for no effect and ±100 for the full control effect; nearly all actives have a fitted effect of over 55% in size
#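 Chicken DT40 Tdp1-/- cells stably complemented with human TDP1 were seeded at 400 cells/well in medium containing 20 nM camptothecin, exposed to pin-transferred compounds, and grown at 37 °C for at least 48 hr. Viability was read as ATP luminescence.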
# TDP1 inh = qHTS Assay for Inhibitors of Tyrosyl-DNA Phosphodiesterase (TDP1). AID 485290, 2010. 0.28% of 350,000 active. recombinant TDP1, AlphaScreen DNA substrate cleavage. Tyrosyl-DNA phosphodiesterase 1 (Homo sapiens), Q9NUW8. Potency, µM (top dose mostly 130 µM), without a hit: top-dose activity change, negative = inhibition, most hits filed as inhibitors; note: potency is the fitted concentration of half-maximal effect; % is set by controls: 0 for no effect and ±100 for the full control effect; nearly all actives have a fitted effect of over 40% in size
# Target sequence (Q9NUW8 whole entry, looked up): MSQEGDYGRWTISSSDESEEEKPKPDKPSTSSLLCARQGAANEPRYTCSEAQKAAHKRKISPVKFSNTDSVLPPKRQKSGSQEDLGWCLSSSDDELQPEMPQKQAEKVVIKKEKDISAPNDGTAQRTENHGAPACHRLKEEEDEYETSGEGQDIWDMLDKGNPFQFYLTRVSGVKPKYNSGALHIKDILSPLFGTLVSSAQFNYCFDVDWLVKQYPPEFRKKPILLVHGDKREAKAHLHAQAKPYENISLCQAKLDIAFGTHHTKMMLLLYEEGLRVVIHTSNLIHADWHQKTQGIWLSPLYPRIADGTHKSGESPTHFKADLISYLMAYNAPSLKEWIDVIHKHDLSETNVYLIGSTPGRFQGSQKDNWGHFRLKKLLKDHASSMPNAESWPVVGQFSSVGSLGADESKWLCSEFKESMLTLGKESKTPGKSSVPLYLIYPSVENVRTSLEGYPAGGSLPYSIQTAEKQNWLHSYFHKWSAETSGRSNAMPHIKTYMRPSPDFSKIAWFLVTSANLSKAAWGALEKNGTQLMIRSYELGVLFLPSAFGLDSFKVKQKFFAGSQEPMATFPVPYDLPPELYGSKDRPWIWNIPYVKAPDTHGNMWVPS
#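 Tdp1 1 nM final; 15 min RT w/ cpd; substrate 15 nM, 5 min; beads 10 ug/ml, 10 min; AlphaScreen read. Neg ctrl: no enzyme.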
# Numbers without * were called inactive; ? = inconclusive; / = no result given; [ ] = remark or other dose. Unless noted, calls come from the whole dose curve; as a rule, active = well fitted curve in the direction sought with a large enough effect; inconclusive = small, poorly fitted or top-dose-only effect, or another doubt; inactive = no such curve, though single readings can be large; an effect the other way counts as inactive or inconclusive.
SMILES,HepG2 tox,TGFb inhibitor,DT40 TDP1 no CPT,IL-1B inflam inh,DT40 TDP1 CPT,TDP1 inh
CCn1c(=O)n(CC)c2cc(N3CCCCC3)c(NC(=O)Nc3cc(C)cc(C)c3)cc21,-9.4%,-14.3%,6.51µM*,/,5.8µM*,5.8%
COC(=O)C1=CN(c2ccc(OC)cc2)C=C(C(=O)OC)C1c1ccc(C)c([N+](=O)[O-])c1,4.3%,0.6%,20.6µM*,-6.3,?,5.8%
CN(C)c1ccc(/C=N/NC(=O)C(=O)/C=C2\NC3(CCCC3)Cc3ccccc32)cc1,14.7%,11.2%,20.6µM*,-14.1,25.9µM*,2.7%
CCOC(=O)Cn1c(=N)n(CCOc2ccc3ccccc3c2)c2ccccc21,-100.3%,11.2µM*,?,-4.9,17.8µM*,4.7%
COc1ccc(NC(=O)CSc2nc(-c3ccc(F)cc3)c3cccc(C)c3n2)cc1,0.4%,3.0%,?,/,?,7.0%
COc1ccc(C2c3cc(OC)c(OC)cc3CC(=O)N2c2cccc(C#N)c2)cc1 (centres undefined),-20.3%,3.8%,?,/,?,3.7%
COc1ccc(/C=C/C(=O)c2ccccn2)cc1,-29.3%,-9.0%,?,?,20.6µM*,8.8%
O=C1c2ccccc2NC(c2ccc(Cl)cc2Cl)N1O (centres undefined),-10.1%,5.6%,16.4µM*,56.6,?,5.4%
COC(=O)CNC(c1ccccc1Cl)c1cc(Br)ccc1NS(=O)(=O)c1ccc(C)cc1 (centres undefined),-2.1%,?,16.4µM*,10.3,?,3.0%
O=C1CC(/C=C/c2ccc(Cl)cc2)=Nc2ccccc2N1,-41.5%,11.2µM*,14.6µM*,-93.8*,?,4.6%
CCOC(=O)/C(=C\c1cn(C)c2ccccc12)[N+](=O)[O-],-18.8%,-31.1%,?,-85.1*,?,0.0%
COc1ccc2cc(C(=O)C3CCCN(Cc4cnc(C)s4)C3)ccc2c1 (centres undefined),-13.7%,-25.3%,16.4µM*,-65.5*,23.1µM*,/
Cc1cc(N2CCC(C)CC2)nc(-n2nc(C)cc2C)n1,-4.9%,-1.8%,2.59µM*,1.1,2.59µM*,3.1%
Nc1nc(NC2CC2)c2ncn([C@H]3C=C[C@@H](CO)C3)c2n1,/,/,/,/,/,0.0%
CN1/C(=C\C(=O)c2cccs2)Sc2ccccc21,-32.1%,2.2%,10.3µM*,-13.7,?,/
C/C(CCN1CCCc2nc(C)c(C)cc21)=N\O[C@@H](C)CN1CCCCc2nc(C)c(C)cc21,/,/,/,/,/,9.0%[21 µM]
O=C(Nc1ccnn1C1CCN(Cc2cc(Cl)ccc2O)CC1)C1CC1,-3.4%,4.7%,-23.2%,38.9,?,2.5%
O=C(Nc1ccc(Cc2ccncc2)cc1)C1CCC(N2C(=O)C3CC=CCC3C2=O)CC1 (centres undefined),-39.6%,-11.8%,15.8µM*,-70.6*,20.6µM*,7.0%
CC(=O)Nc1cc(C(F)(F)F)ccc1Oc1cccc(Br)c1,-1.5%,-14.7%,13µM*,?,23.1µM*,-1.9%
C#CCOCCOCCOCCNc1nc(N2CCN(C(=O)CCCCCCCCCCNC(=O)[C@H](CO)n3cc(CCCCCN)nn3)CC2)nc(N2CCN(C(=O)CCCCCCCCCCNC(=O)[C@H](CCCN=C(N)N)n3cc(C[C@@H](C)CC)nn3)CC2)n1,/,/,/,/,/,14.1%
CCOC(=O)N1CCC(NS(=O)(=O)c2ccc(C#N)cc2)CC1,-8.8%,-0.2%,-24.8%,6.5,0.8%,1.4%
CC(C)NS(=O)(=O)c1ccc(OCC(=O)N2CCN(c3cccc(Cl)c3)CC2)cc1,-27.9%,?,23.1µM*,/,14.6µM*,-6.3%
O=C(Cc1ccccc1)N/N=C/c1ccc2cccc(O)c2n1,-16.1%,?,2.59µM*,-18.1,2.06µM*,7.2%
CCCN(C(=O)CSc1ccccc1C(=O)O)C1CCS(=O)(=O)C1 (centres undefined),6.9%,0.5%,3.5%,-3.1,-20.4%,-0.5%
CNC(=O)C1CCC(Cn2c(=O)c3sccc3n(CC(=O)Nc3ccccc3)c2=O)CC1 (centres undefined),7.2%,1.1%,-23.4%,/,0.9%,5.8%
SMILES,HepG2 tox,TGFb inhibitor,DT40 TDP1 no CPT,IL-1B inflam inh,DT40 TDP1 CPT,TDP1 inh
COc1cc2nc(SCc3ccc(C)cc3)n3nc(CCn4nc(C)cc4C)nc3c2cc1OC,-13.0%,21.1%,0.9%,/,23.8%,-7.0%
CC(=O)c1ccc(NC(=O)COc2ccccc2C(=O)Nc2ccccc2)cc1,3.3%,1.6%,11.2µM*,2.2,11.2µM*,2.2%
CSc1ccc(CNC(=O)c2cc3c(=O)n(Cc4ccco4)ccc3nc2C)cc1,-42.9%,11.2µM*,23.1µM*,/,29.1µM*,8.4%
CCN(C(=O)CSc1nnc(-c2cccc(Cl)c2)n1N)c1c(N)n(Cc2ccccc2)c(=O)[nH]c1=O,-11.5%,-3.6%,2.1%,-15.5,-13.1%,/
Nc1ccc(Oc2ccc(N)c([N+](=O)[O-])c2)cc1[N+](=O)[O-],-33.9%,-14.1%,?,-25.9,-0.2%,/
CCc1ccnc(NS(=O)(=O)c2ccc3c(c2)CCO3)c1,-1.1%,8.0%,-0.5%,8.4,4.7%,8.6%
CN=C(c1ccco1)n1c(=S)nc(-c2ccco2)n(C)c1=S,0.7%,4.2%,?,22.3,?,/
O=C(O)c1cc(O)c2c(c1)[C@H]([C@H]1c3cc(C(=O)O)cc(O)c3C(=O)c3c(O[C@@H]4O[C@H](CO)[C@@H](O)[C@H](O)[C@H]4O)cccc31)c1cccc(O[C@@H]3O[C@H](CO)[C@@H](O)[C@H](O)[C@H]3O)c1C2=O,/,/,-10.9%,/,-21.2%,/
O=C(Cc1nnc(CNC(=O)c2ccccc2)s1)Nc1ccc(C(F)(F)F)cc1Cl,/,/,/,/,/,0.9%
O=C1OC(c2ccccc2)Cc2cc(C(=O)N3CCN(c4ccc(F)cc4)CC3)ccc21 (centres undefined),-8.6%,-35.7%,?,-13.1,18.4µM*,8.9%
Nc1cc(S(=O)(=O)c2ccc(N3CCCCC3)c(N)c2)ccc1N1CCCCC1,-30.8%,?,11.6µM*,40.0,9.2µM*,/
